Compounds with a hit are over-represented: about 2.2% of the library has one in this group of screens.
BaF3 parental: parental Ba/F3 cell viability inhibition, counter-screen for JAK2V617F inhibitor project, murine pro-B, CellTiter-Glo luminescence. CellTiter-Glo ATP luminescence. inhibition, % at 5.6 µM. actives 1.1% (n = 220,000). AID 1486, 2009;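 active = inhibition above a per-campaign cutoff, the mean inhibition of all tested compounds plus 3 SD, cut at about 27% in these data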;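 also: 0% = DMSO wells and 100% = JAK Inhibitor I control wells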
KLF5 inh: KLF5 expression inhibitors, primary screen, DLD-1 cells, luminescence; actives 0.23% (n = 290,000); DLD-1 KLF5 promoter-luciferase reporter; inhibition, % at 5 µM; AID 1700, 2009;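 active = inhibition above a per-plate limit of that plate's mean compound inhibition plus 3 SD, cut at about 60% in these data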;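 also: 0% = DMSO wells and 100% = LY294002 at 200 µM; higher means less KLF5 promoter-driven luciferase light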
Ba/F3 V617F tox: reduced viability of JAK2V617F-dependent Ba/F3 cells, primary screen, JAK2V617F inhibitor project, cell-based, Ba/F3 EpoR-JAK2V617F, luminescence; ATP luminescence; inhibition, % at 5.6 µM; actives 1.1% (n = 220,000);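 active = inhibition above the campaign mean plus 3 SD over all tested compounds, cut at about 24% in these data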;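 also: cytokine-independent growth of Ba/F3 cells driven by EpoR plus mutant JAK2; 0% = DMSO-treated cells and 100% = JAK inhibitor I control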
aSyn UTR inh: MLPCN primary screen, SNCA 5' untranslated region; alpha-synuclein 5'UTR reporter, inhibitor activity; inhibition, % (tested at 7.5 µM); actives 0.82% (n = 300,000); in the data active = inhibition above about 60%;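 also: H4 neuroglioblastoma cells stably carrying SNCA 5'UTR luciferase fusion; 0% = DMSO wells and 100% = positive control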
APP 5UTR inh: inhibitors of APP translation via 5'UTR reporter, primary screen, APP 5'UTR luciferase, SH-SY5Y cells; SH-SY5Y APP 5'UTR-luciferase reporter, luminescence; inhibition, % at 2 µM; actives 0.82% (n = 190,000); AID 1285, 2008;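 active = inhibition above a set limit, derived from the sample mean plus 3 SD, cut at about 45% in these data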
IEC-6 tox-1: cytotoxicity in IEC-6 intestinal epithelial cells, primary screen, cytotoxicity control for KLF5 inhibitor project, cell-based, luminescence. IEC-6 cytotoxicity, luminescence viability. inhibition, % at 5 µM. actives 0.78% (n = 290,000); in the data active = inhibition above about 22%;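 also: 0% = plate median of test compound wells and 100% = cytotoxic reference compound wells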
KLF5 inh confirm: KLF5 expression inhibitors, confirmation, DLD-1 cells, luminescence. shares compounds with KLF5 inh. DLD-1 KLF5 promoter firefly luciferase reporter. inhibition, % at 4 µM. actives 79% (n = 610). AID 1834, 2009;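 active = inhibition above a set limit taken from the earlier primary screen, cut at about 63% in these data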;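 also: 0% = DMSO wells and 100% = LY294002 at 200 µM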
IEC-6 tox-2: cytotoxicity in rat IEC-6 cells, cytotoxicity control for KLF5 inhibitor project, cell-based, luminescence, triplicate; shares compounds with KLF5 inh; actives 56% (n = 610); IEC-6 rat intestinal cells, viability luminescence; inhibition, % at 4 µM; in the data active = inhibition above about 23%;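 also: cells exposed to compounds for 48 hours before viability read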
The depositor's hits bear a star.

Cc1ccc(-c2nc(-c3ccccn3)no2)cc1 was read as BaF3 parental 21, KLF5 inh 88*, Ba/F3 V617F tox 23, aSyn UTR inh 99*, APP 5UTR inh 39, IEC-6 tox-1 16, KLF5 inh confirm 100* and IEC-6 tox-2 42*.
O=C(NCCS(=O)(=O)N1CCN(c2ccccc2)CC1)C1CC1 was read as aSyn UTR inh -8.
`COc1ccc(Cl)cc1C(=O)Nc1nc2ccccc2[nH]1` gave KLF5 inh 80*, aSyn UTR inh 89*, IEC-6 tox-1 20, KLF5 inh confirm 70* and IEC-6 tox-2 14.
`CC(C)(C)c1ccc(-c2noc(CCC(=O)Nc3cccnc3)n2)cc1` gave KLF5 inh 78*, aSyn UTR inh 77*, IEC-6 tox-1 -2, KLF5 inh confirm 87* and IEC-6 tox-2 12.
CCCC(=O)NC(c1ccc(OC)cc1)c1ccc2cccnc2c1O (stereo not drawn) was read as BaF3 parental 66*, KLF5 inh 90*, Ba/F3 V617F tox 54*, aSyn UTR inh 129*, APP 5UTR inh 82*, IEC-6 tox-1 38*, KLF5 inh confirm 96* and IEC-6 tox-2 92*.
Screening c1ccc2c(c1)ccc1ncccc12 returned BaF3 parental 7, KLF5 inh 2, Ba/F3 V617F tox -1, aSyn UTR inh 18, APP 5UTR inh 18 and IEC-6 tox-1 0.
Cc1ccc(Cc2cnc(NC(=O)c3cccs3)s2)cc1 was read as BaF3 parental -4, KLF5 inh -173, Ba/F3 V617F tox -1, aSyn UTR inh -91, APP 5UTR inh -170 and IEC-6 tox-1 1.
O=c1cc(CSc2ccc(Cl)cc2)nc(-c2ccccc2)[nH]1 was read as BaF3 parental 6, KLF5 inh 2, Ba/F3 V617F tox -1, aSyn UTR inh -1, APP 5UTR inh 18 and IEC-6 tox-1 0.
`COc1cccc(N2CCN(C(=O)C3CCCN(c4ncnc5c4nc4n5CCCCC4)C3)CC2)c1` (stereo not drawn) gave KLF5 inh -13, aSyn UTR inh 3 and IEC-6 tox-1 -4.
Screening Cc1ccc(-c2nc(-c3ccccn3)no2)cc1Cl returned BaF3 parental 3, KLF5 inh 70*, Ba/F3 V617F tox 4, aSyn UTR inh 104*, APP 5UTR inh -159, IEC-6 tox-1 11, KLF5 inh confirm 89* and IEC-6 tox-2 11.
For O=Cc1ccc2ccc3cccnc3c2n1 the results were KLF5 inh 78*, aSyn UTR inh 12, IEC-6 tox-1 2, KLF5 inh confirm -4 and IEC-6 tox-2 -5.
For CCN(CC)S(=O)(=O)c1ccc(N/N=C/c2cc(OC)ccc2O)nc1 the results were BaF3 parental 54*, KLF5 inh 68*, Ba/F3 V617F tox 82*, aSyn UTR inh 87*, APP 5UTR inh 74*, IEC-6 tox-1 16, KLF5 inh confirm 74* and IEC-6 tox-2 4.
`Cc1ccc(C(=O)Nc2ccc3c(c2)OCCO3)c(Cl)c1` gave KLF5 inh 78*, aSyn UTR inh 80*, IEC-6 tox-1 3, KLF5 inh confirm 38 and IEC-6 tox-2 6.
O=C(Cc1cccc2ccccc12)Nc1ccccc1Br was read as KLF5 inh -13, aSyn UTR inh 13 and IEC-6 tox-1 -12.
Screening Oc1c(C(c2cccs2)N2CCN(c3ccccc3)CC2)ccc2cccnc12 (stereo not drawn) returned BaF3 parental 83*, KLF5 inh 69*, Ba/F3 V617F tox 98*, APP 5UTR inh 59*, IEC-6 tox-1 0, KLF5 inh confirm -20 and IEC-6 tox-2 -6.
`CC(=O)N(C)C1=C(N2CCOCC2)C(=O)c2ccccc2C1=O` gave BaF3 parental 101*, KLF5 inh 85*, Ba/F3 V617F tox 101*, aSyn UTR inh 76*, APP 5UTR inh -3, IEC-6 tox-1 -2, KLF5 inh confirm 84* and IEC-6 tox-2 15.
Screening FC(F)(F)c1cc(-c2ccccc2)nc(N2CCCCCC2)n1 returned BaF3 parental 3, KLF5 inh -4, Ba/F3 V617F tox 0, aSyn UTR inh 12, APP 5UTR inh -5 and IEC-6 tox-1 4.
`COCC1CCCN(Cc2cn(-c3ccccc3F)nc2-c2cc(C)sc2C)C1` (stereo not drawn) gave BaF3 parental -3, KLF5 inh 14, Ba/F3 V617F tox -3, aSyn UTR inh -30, APP 5UTR inh -2 and IEC-6 tox-1 0.
For OCCC1CN(Cc2cccc3nccnc23)CCN1Cc1ccc(F)c(F)c1 (stereo not drawn) the results were BaF3 parental 12, KLF5 inh -46, Ba/F3 V617F tox 7, aSyn UTR inh -17, APP 5UTR inh -4 and IEC-6 tox-1 1.
Screening COc1cc(/C=C/[N+](=O)[O-])ccc1OCc1cccc(C(=O)O)c1 returned BaF3 parental 8, KLF5 inh 71*, Ba/F3 V617F tox 1, aSyn UTR inh 97*, APP 5UTR inh 58*, IEC-6 tox-1 -7, KLF5 inh confirm 67* and IEC-6 tox-2 -6.
`Cc1ccc(-n2nnc3c(=O)n(Cc4ccccn4)cnc32)cc1C` gave BaF3 parental 0, KLF5 inh -30, Ba/F3 V617F tox -2, aSyn UTR inh 14, APP 5UTR inh 2 and IEC-6 tox-1 4.
CCN1/C(=C/c2ccc3ccccc3[n+]2CC)C=Cc2ccccc21 was read as BaF3 parental 92*, KLF5 inh 66*, Ba/F3 V617F tox 99*, aSyn UTR inh 10, APP 5UTR inh 33, IEC-6 tox-1 48*, KLF5 inh confirm 103* and IEC-6 tox-2 58*.
Cc1ccc(NC(=O)c2cc3ccccc3oc2=O)cc1S(=O)(=O)N(C)C was read as BaF3 parental 5, KLF5 inh 76*, Ba/F3 V617F tox 2, aSyn UTR inh 73*, APP 5UTR inh 47*, IEC-6 tox-1 4, KLF5 inh confirm 87* and IEC-6 tox-2 -7.
`CCCOc1nc2ccccc2cc1/C=C/C(=O)O` gave BaF3 parental 2, KLF5 inh -19, Ba/F3 V617F tox 3, aSyn UTR inh -8, APP 5UTR inh -7 and IEC-6 tox-1 -1.
For COC(=O)c1cccc(Cn2nnc3ccccc3c2=O)c1 the results were BaF3 parental -2, KLF5 inh -13, Ba/F3 V617F tox -3, aSyn UTR inh 12, APP 5UTR inh -5 and IEC-6 tox-1 0.
For Clc1ccccc1/C=C/c1nc(-c2ccccn2)no1 the results were BaF3 parental 2, KLF5 inh 72*, Ba/F3 V617F tox -2, aSyn UTR inh 104*, IEC-6 tox-1 -6, KLF5 inh confirm 73* and IEC-6 tox-2 5.
For Cc1ccc(C(=O)c2cc([N+](=O)[O-])ccc2N2CC(C)OC(C)C2)cc1 (stereo not drawn) the results were BaF3 parental 6, KLF5 inh -6, Ba/F3 V617F tox -1, aSyn UTR inh -39, APP 5UTR inh 24 and IEC-6 tox-1 -2.

Assay outcomes: PubChem, several laboratories
